# High-throughput results as filed in PubChem.
# Tau fluor counter – counter-screen for tau fibril formation inhibitors. Potency, µM (top dose mostly 57.7 µM), for the others: top-dose activity change, negative = decrease. AID 1463. actives 0.93% (n = 280,000). tau K18 P301L Alexa594 fluorescence, heparin fibrillization; note: nearly all actives have a fitted effect of over 55% in size
#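 Human K18 P301L tau (15 uM unlabeled plus 0.24 uM Alexa 594-labeled, final) in 100 mM sodium acetate pH 7 was mixed with compound and 20 uM heparin and incubated 6 hr at 37 C.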
# Tau fibril FP – tau fibrillization inhibition (FP); Potency, µM (titrated, usually from 57.7 µM), without a hit: at the highest dose activity, negative = inhibition, most hits filed as inhibitors; K18 P301L tau heparin fibrillization, Alexa594 FP, 6 h; P10636; actives 0.39% (n = 280,000); note: nearly all actives have a fitted effect of over 55% in size
#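 Human tau K18 […] P301L fragment, 15 uM unlabeled plus 0.24 uM Alexa 594-labeled tau (final), with compound and 20 uM heparin in 100 mM sodium acetate pH 7; 6 hr at 37 C, then Alexa 594 FP read.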
# RORg inh – ROR gamma (mouse) transcription inhibition; actives 5.4% (n = 310,000); AID 2551; P51450; Drosophila S2 Gal4-RORgamma UAS-luciferase reporter, 20 h; Potency, µM (titrated, usually from 53.6 µM), inactives show at the top dose activity change, negative = inhibition, usual class: inhibitors; note: nearly all actives have a fitted effect of over 60% in size
# Target sequence (P51450 whole entry, looked up, the tested form may be a part): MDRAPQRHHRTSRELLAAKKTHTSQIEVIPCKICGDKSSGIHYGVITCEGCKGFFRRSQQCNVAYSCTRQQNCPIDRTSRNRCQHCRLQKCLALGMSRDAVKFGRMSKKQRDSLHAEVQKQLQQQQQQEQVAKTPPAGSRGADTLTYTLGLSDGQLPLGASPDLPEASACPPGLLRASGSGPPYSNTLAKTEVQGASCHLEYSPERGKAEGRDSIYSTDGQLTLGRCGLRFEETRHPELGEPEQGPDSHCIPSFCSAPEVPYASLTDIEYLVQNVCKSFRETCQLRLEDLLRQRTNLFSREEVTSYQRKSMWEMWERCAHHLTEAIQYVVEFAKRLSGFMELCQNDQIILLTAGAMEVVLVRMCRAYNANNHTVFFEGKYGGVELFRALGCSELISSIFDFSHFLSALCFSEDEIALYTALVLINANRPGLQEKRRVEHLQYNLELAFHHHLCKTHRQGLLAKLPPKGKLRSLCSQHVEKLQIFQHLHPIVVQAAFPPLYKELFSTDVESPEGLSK
#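 Drosophila Schneider cells stably carrying a metallothionein-driven Gal4 DBD–ROR gamma fusion and a UAS-Photinus luciferase reporter were exposed to compound for 1 hr, then induced with copper sulfate (700 uM final) for 20 hr at ambient temperature before luminescence reading.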
# Tau ThT inhib – tau fibrillization inhibition (ThT binding). recombinant tau K18 P301L (four-repeat tau fragment), heparin-induced fibrillization, ThT fluorescence. Potency, µM (doses to about 57.4 µM), for inactives: at the highest dose activity, negative = inhibition, hits mostly inhibitors. actives 2.1% (n = 270,000); note: nearly all actives have a fitted effect of over 55% in size
#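 Tau K18 P301L fragment (15 uM unlabeled plus 0.24 uM Alexa 594-labeled) in 100 mM sodium acetate pH 7 with compound, fibrillization induced by 20 uM heparin for 6 hr at 37 C. Thioflavin T (30 uM) added, fluorescence read after 1 hr (ex 450, em 510 nm).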
# VP16 counter – inhibits Gal4-VP16 luciferase reporter, ROR gamma counter-screen; Drosophila S2 Gal4-VP16 UAS-luciferase, luminescence, 20 h; Potency, µM (highest dose often 53.6 µM), for inactives: at the highest dose activity, negative = inhibition, hits mostly inhibitors; actives 3.5% (n = 310,000); AID 2546;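 note: Gal4-VP16 expression switched on by copper sulfate through the metallothionein promoter; nearly all actives have a fitted effect of over 50% in size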
# Numbers without * were called inactive; ? = inconclusive; / = no result shown; [ ] = another dose, or the depositor's remark. Compounds with a hit are over-represented: about 7.3% of the library has one in this group of screens. Calls come from the whole dose curve; as a rule, active = well fitted curve in the direction sought with a large enough effect; inconclusive = small, poorly fitted or top-dose-only effect, or another doubt; inactive = no such curve, though single readings can be large; an effect the other way counts as inactive or inconclusive. % is set by controls: 0 for no effect and ±100 for the full control effect; potency is the fitted concentration of half-maximal effect.
SMILES,Tau fluor counter,Tau fibril FP,RORg inh,Tau ThT inhib,VP16 counter
CCn1c(CSCc2ccc(Cl)cc2)n[nH]c1=S,-8%,-2%,2.2µM*,-6%,7.1µM*
COc1ccccc1Nc1nc(-c2sc(NC(=O)c3cccc(Cl)c3)nc2C)cs1,?,?,?,?,-14%
Cc1cccc(CS(=O)(=O)c2ncc(Cl)c(C(=O)NCc3ccccc3)n2)c1,1%,4%,5.6µM*,5%,3.2µM*
Cc1onc(-c2c(F)cccc2Cl)c1C(=O)NCc1ccccc1,/,/,-12%,/,-3%
Cc1cc(NC(=O)C2CCCC2)n(-c2nc3ccccc3[nH]2)n1,-24%,-3%,0.63µM*,10%,1.4µM*
C1CCN(c2nc(N3CCCCC3)nc(N3CCNCC3)n2)CC1,0%,3%,0%,-8%,2%
C=CCNC(=S)NNC(=O)c1cccc2ccccc12,-1%,0%,1.1µM*,-8%,-27%
CCn1cc(CNc2nc3nonc3nc2N2CCCCC2)cn1,-7%,-1%,7.1µM*,-7%,?
O=C(NCc1ccccc1)C(=O)Nc1c2c(nn1-c1ccccc1)CSC2,0%,-10%,/,?,/
Cc1ccc2nc(C(C)O)[nH]c2c1 (configuration not stated),-5%,-4%,27%,-1%,-4%
Cc1ccc2cccc(NC(=O)c3ccc(C#N)cc3F)c2n1,-8%,-1%,/,-1%,/
CCOC(=O)/C(=C/c1c(C)n(C)c2ccc([N+](=O)[O-])cc12)C(C)=O,-4%,?,13µM*,?,?
Cc1ccc(-n2nc3c(N4CCC(C(=O)NC(C)c5ccccc5)CC4)nnc(C)c3c2C)cc1 (configuration not stated),-16%,-5%,/,?,/
O=C(CCl)Nc1nc(-c2ccco2)c(-c2ccco2)s1,13µM*[quencher],-6%,?,?,?
CN(C)c1ccc(C(C[N+](=O)[O-])c2c(N)n(C)c(=O)n(C)c2=O)c(F)c1C#N (configuration not stated),/,/,6.3µM*,/,11µM*
C/C(=N\Nc1ncc(Cl)cc1Cl)c1ccc(C#N)cc1,-3%,-13%,?,?,1%
Cc1cc(C(=O)CCl)c(C)n1CCc1ccc(Cl)cc1,-17%,4%,13µM*,?,?
Cc1cc(C(=O)COC(=O)c2ccc[nH]c2=O)c(C)n1-c1ccc(Br)cc1,1%,3%,-27%,-8%,0.4µM*
S=c1[nH]nc(-c2cccc(Cl)c2)n1/N=C/c1ccc(-c2ccccc2Br)o1,-25%,1%,0.79µM*,-11%,-9%
Cc1cc(C)c(S(=O)(=O)NCCc2cc3c(C)ccc(C)c3[nH]c2=O)c(C)c1,-4%,-7%,/,-2%,/
CCCCCCCCCCCCCCCC(=O)C(F)(F)F,-14%,-5%,-1%,-13%,-5%
COc1cccc(-c2ccc3c(N)c(C(=O)NC4CC4)sc3n2)c1,16µM*[quencher],13%,5%,?,-18%
CNC(=O)NC(=O)COC(=O)CCCSc1nc2ccccc2s1,-9%,-4%,?,-6%,?
COc1ccc(/C=N/NC(=O)c2ccncc2)cc1CSc1nc2ccccc2s1,?,?,7.1µM*,8%,6.3µM*
O=S(=O)(Nc1cccc2cccnc12)c1ccc(S(=O)(=O)N2CCCC2)cc1,-25%,12%,2.5µM*,-2%,5µM*
SMILES,Tau fluor counter,Tau fibril FP,RORg inh,Tau ThT inhib,VP16 counter
CN(C)c1ccc(CNC(=O)c2ccc(Cn3c(=O)c4cccn4c4cccnc43)cc2)cc1,?,1%,/,-3%,/
COc1ccc(NC(=S)NCc2ccc(F)cc2)c(OC)c1,/,/,13µM*,/,?
COc1cc(OC)c(NC(=O)c2ccc3c(SCC(=O)O)c4c(nc3c2)CCCC4)cc1Cl,-10%,1%,13%,?,-1%
CCCc1cc(=O)[nH]c(SCC(=O)CSc2nc(CCC)cc(=O)[nH]2)n1,-26%,?,-31%,16µM*,-1%
Cc1cc(C)nc(NS(=O)(=O)c2ccc(N3Cc4ccccc4C3=O)cc2)n1,-9%,1%,7%,-12%,4%
CCN(CC)C(=O)C1CCCN(C(=O)Nc2ccc3nsnc3c2)C1 (configuration not stated),-20%,?,-32%,14µM*,-15%
CCCN(CCC)CC(O)Cn1cc(/C=C/C(=O)c2ccccc2)c2ccccc21 (configuration not stated),?,-6%,?,?,-2%
COC(=O)CN=C1OC(=O)N2C(=O)C3=C4C(C[C@H]5C(=O)N(c6ccccc6)C(=O)[C@H]5[C@H]4[C@@]12Cc1ccccc1)[C@H]1C(=O)N(c2ccccc2)C(=O)[C@H]1[C@H]3C (some centres not stated),-4%,4%,2%,-1%,-6%
O=C(NC(=S)NNC(=O)c1ccccc1O)c1cccc([N+](=O)[O-])c1,/,/,-34%,/,-1%
O=C(N/N=C/c1cc([N+](=O)[O-])ccc1Cl)c1cc(-c2ccccc2)nc2ccccc12,-19%,-15%,14%,-3%,3%
COc1ccc(CN(Cc2nc3ccccc3c(=O)[nH]2)C(=O)C(C)(C)C)cc1,2%,7%,13µM*,-4%,-5%
Cc1ccc(C2=NN=C(NC(=O)CSc3nncn3C)SC2)cc1,-18%,?,0%,22µM*,-8%
Cc1ccc(S(=O)(=O)NCl)cc1,/,/,0%,/,-3%
Cc1ccc(/C=C2\NC(=S)NC2=O)cc1[N+](=O)[O-],-10%,0%,7%,?,-3%
CN(C)c1ncc2ncc(=O)n(Cc3cccs3)c2n1,/,/,?,/,-6%
Cc1ccc(/C=N\NC(=O)COc2ccc(C)cc2[N+](=O)[O-])cc1,-13%,-3%,-11%,?,6%
O=C(O)c1cccc(S(=O)(=O)Nc2ccc3c(c2)CCC3)c1,/,/,?,/,10µM*
COc1cc(OC)c(-c2c3cc(O)c(=O)cc-3oc3cc(O)c(O)cc23)cc1OC,-24%,?,?,13µM*,?
